Assay outcomes (PubChem)
PKA-R1A act: activators of PKA-R1A holoenzyme, primary screen, biochemical, fluorescence polarization, Cy5-IP20, bovine R1A, mouse PKAc; activation, % at 11.4 µM; 340,000 compounds, 0.083% hits; AID 504707, 2011; cAMP-dependent protein kinase type I-alpha regulatory subunit (Bos taurus) + …; PKA-R1A dissociation; scaled: DMSO 0%, 113 µM cGMP 100%;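 active means percent activation above the mean of all tested compounds plus 3 SD, cut at about 19% in these data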;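 further: higher means more PKAc released from R1A so a rise in polarization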
PKA-R2B activ: activators of PKA-R2B holoenzyme, primary screen, biochemical, fluorescence polarization, Cy5-IP20, human; PKA-R2B holoenzyme dissociation; R2B truncated from residue 108, S112A mutant; 0% DMSO only, 100% 113 µM cGMP; 340,000 compounds, 0.079% hits; activation, % at 11.4 µM; cAMP-dependent protein kinase catalytic subunit beta (Homo sapiens) + cAMP-dependent …;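 active means activation above a cutoff set at the mean over all compounds plus 3 SD, cut at about 18% in these data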;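 further: higher means more holoenzyme dissociation and a rise in polarization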
Target sequence (P31323 whole entry, looked up, other chains not shown, the tested form may be a part): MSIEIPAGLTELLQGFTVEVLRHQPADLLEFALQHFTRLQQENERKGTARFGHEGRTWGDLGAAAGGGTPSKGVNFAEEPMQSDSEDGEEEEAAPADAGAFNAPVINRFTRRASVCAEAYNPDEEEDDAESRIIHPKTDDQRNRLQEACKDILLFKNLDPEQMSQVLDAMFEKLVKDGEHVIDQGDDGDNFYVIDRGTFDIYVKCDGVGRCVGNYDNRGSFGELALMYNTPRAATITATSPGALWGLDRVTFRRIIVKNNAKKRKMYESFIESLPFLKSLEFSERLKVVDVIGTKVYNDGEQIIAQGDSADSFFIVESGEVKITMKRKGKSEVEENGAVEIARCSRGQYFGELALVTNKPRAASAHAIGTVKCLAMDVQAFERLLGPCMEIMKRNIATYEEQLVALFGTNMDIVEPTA
Mot1-301 SUMO: yeast Mot1-301 growth rescue at high temperature, primary screen, SUMOylation pathway inhibitor project, S. cerevisiae, ATP luminescence, 38.5C | 320,000 compounds, 1% hits | AID 2716, 2010 | S. cerevisiae Mot1-301 growth rescue; percent above DMSO median, 100 means doubled | growth rescue, % at 18.8 µM;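 active means every valid replicate shows activation above 250% relative to neutral control wells; inactive means the rest, any valid replicate at or below 250%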;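 further: OY570 slx delta 5 strain wells were the positive control but not used for scaling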
MsrA inhibitor: bovine MsrA enzyme inhibitors, primary screen, biochemical, absorbance, HTS | Methionine sulfoxide reductase A (Bos taurus) | purified bovine MsrA, absorbance read-out | inhibition, % at 15.5 µM | 360,000 compounds, 0.75% hits | AID 651718, 2012;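 further: 0% = vehicle wells with enzyme and 100% = reference inhibitor wells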
bovine MsrA act: bovine MsrA enzyme activators, primary screen, biochemical, absorbance, HTS; Methionine sulfoxide reductase A (Bos taurus); AID 602163, 2012; 360,000 compounds, 0.3% hits; activation, % at 10.6 µM; purified bovine MsrA, absorbance read-out; in the data active means activation above about 7.5%;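 further: 0% = vehicle and 100% = reference activator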
MsrA conf: bovine MsrA inhibitors, retest, confirmation, biochemical, absorbance, HTS. shares compounds with MsrA inhibitor. purified bovine MsrA, absorbance read-out. inhibition, % at 15.5 µM. 2,300 compounds, 41% hits. AID 651822, 2012;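 further: coupled to thioredoxin reductase with NADPH and selenocystamine and DMSO as substrate; 0% = vehicle only and 100% = full effect of reference inhibitor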
Numbers without * were called inactive; · = no result shown. Most compounds without a hit are left out; they make up all but 2% or so of the library. Unless noted, no stated cut-off is given here; in the data, active means inhibition above about 4.5%; inactive means the rest.

SMILES	PKA-R1A act	PKA-R2B activ	Mot1-301 SUMO	MsrA inhibitor	bovine MsrA act	MsrA conf
COC(=O)CSc1nc2sc3c(c2c(=O)n1-c1ccccc1)CCN(C)C3	-11	-4	-12	4.7*	-11	2
CCOC(=O)N(C)[C@H]1C[C@H]2c3[nH]c4ccccc4c3CCN2C(=O)[C@H]1[C@H](C)O	·	·	·	1	·	·
N#Cc1c(SCc2ccccc2)nc(N2CCOCC2)c2c1CCCC2	-1	-8	7	14*	-3	10*
Cn1c(CO)cnc1SCC(=O)c1ccc(F)cc1	-9	3	188	1	-5	·
COC(=O)C1=C(C)N(Cc2ccccc2C(F)(F)F)C(=NCc2cccc(C(F)(F)F)c2)NC1c1cccc(Cl)c1 (stereo not given)	·	·	·	-2	·	·
COc1ccc(Cn2c(C)c(CC(=O)Nc3ccc(Oc4cccnc4)c(C)c3)c3ccccc32)cc1	·	·	·	0	·	·
C/C(=N\NC(=O)c1ccc2c(c1)OCO2)c1cccnc1	-12	-9	-2	0	-2	·
COc1ccc(/C=C/C(=O)Nc2ccccc2C(=O)O)cc1OC	-3	8	122	5.2*	-11	5.4*
C/C(=N\Nc1ccc(Cl)c(C(=O)O)c1)c1cccc2ccccc12	-7	-6	10	2	-3	·
COc1cc([N+](=O)[O-])cc2cc(C(=O)NC(C)(C)C)c(=O)oc12	3	1	2	0	-2	·
COc1ccccc1/C=C1\SC(N2CCC(C)CC2)=NC1=O	4	-2	-9	3	-7	·
Cc1ccc(S(=O)(=O)NC(=O)ON=Cc2ccc3c(c2)OCO3)cc1	·	·	·	0	·	·
COCCNC(=O)Cn1cc(C(=O)c2ccco2)c2ccccc21	-5	9	-2	7.2*	-5	3
O=C(NC(=O)c1cccc(Cl)c1)OC[C@@H]1CCCN2CCCCC12 (stereo not given in full)	-4	-6	-16	0	-3	·
NCCc1nnc(SCc2ccc(F)cc2)o1	-1	3	1	-1	-4	·
CC(=O)c1ccc(N2CCN(S(=O)(=O)c3c(C(=O)N4CCCC4)c(C)n(C)c3C)CC2)cc1	2	14	-3	5.1*	-3	4
CC1(C)Cc2c(cnn2-c2ccccc2)C(NC(=O)CCCN2CCCCC2=O)C1 (stereo not given)	-5	-2	160	1	-3	·
Cc1nc2nc(-c3cccs3)[nH]c2cc1Br	-15	-3	-19	7.0*	1	4
COc1cc(/C=C/C(=O)OCC(=O)c2ccc[nH]2)cc(OC)c1OC	4	1	7	0	-2	·
N#Cc1cc([N+](=O)[O-])ccc1N1CCCC1	-11	0	-10	11*	-2	5.0*
COc1ccc(/C=N/NC(=O)c2ccc3nc[nH]c3c2)c(OC)c1OC	·	·	-3	5.1*	-14	2
COc1cc(OC)c(OC)cc1/C=N/NC(=S)NCC1CCCO1 (stereo not given)	-1	-3	-9	5.9*	-1	4.9*
Cc1ccc(/C=N/NC(=O)c2ccncc2)o1	3	4	-7	5.7*	-2	4.6*
C#CCN(Cc1cccc(F)c1)C(=O)c1nnc2c3ccccc3n(S(=O)(=O)c3ccc(C)cc3)c2n1	·	·	·	0	·	·
O=C(CN1CCN(Cc2ccccc2)CC1)N/N=C\C=C/c1ccco1	2	2	6	6.9*	-14	5.5*
SMILES	PKA-R1A act	PKA-R2B activ	Mot1-301 SUMO	MsrA inhibitor	bovine MsrA act	MsrA conf
Cc1ccc(Nc2n[nH]c(C)c2[N+](=O)[O-])cc1C	-1	-5	25	11*	-8	8.2*
O=C(NCc1ccccc1)[C@H]1CCCN1C(=O)[C@H]1CCCN1C(=O)C1CCCCC1	·	·	·	0	·	·
Nc1cc(-c2ccc(Br)cc2)nn1S(=O)(=O)c1ccccc1	4	-1	-6	2	-1	·
N#C/C(=C\c1cccs1)C(=O)NCc1cccnc1	-3	-11	3	5.5*	-9	4
c1ccc(-n2nnnc2-n2nnc3ccccc32)cc1	-9	-1	9	23*	-4	22*
CC(C)(C)NC(=O)NC(=O)C[n+]1ccc(Cc2ccc([N+](=O)[O-])cc2)cc1	1	-2	13	12*	3	1
COc1ccc(/C=C/C(=O)c2ccc[nH]2)cc1OC	2	1	6	5.4*	-11	4
O=C(O)[C@@H]1C[C@@H](O)CN1	·	·	·	-2	·	·
Cc1ccccc1C(=O)NCCN1CCOCC1	-4	3	-3	0	2	·
COc1ccc(-c2cc(NC(=O)Cc3c(C)[nH]c4ccccc34)ccc2Nc2cccnc2)cc1OC	·	·	·	1	·	·
Cc1ccc(Sc2ccc([N+](=O)[O-])cc2[N+](=O)[O-])nc1	-6	-5	134	4.8*	-2	3
COc1ccc(C=NNC(=S)Nc2ccc(F)cc2)cc1OC	0	-5	·	5.7*	-17	3
Cc1cc(O)c2c(-c3ccccc3)cc(=O)oc2c1	0	-2	5	8.5*	4	2
O=C(O)[C@H](Cc1ccccc1)Nc1ccc([N+](=O)[O-])cn1	-2	1	29	4.8*	-3	3
CCOC(=O)CN1CCCc2nc(-c3ccc(OC)cc3)ccc21	·	·	·	0	·	·
CCSc1nc(C(F)(F)F)cc(=O)n1-c1ccccc1	5	5	-20	1	-3	·
N#Cc1ccc2nc(-c3ccc(CN4CCC(n5cc(-c6ccccc6)[nH]c5=O)CC4)cc3)c(-c3ccccc3)nc2c1	·	·	·	2	·	·
Cc1ccc(C)n1-n1cnc2scc(-c3cccs3)c2c1=O	5	13	-4	5.5*	-2	2
CCOc1cc(OCC)cc(C(=O)N2CCC[C@@H]2C(=O)N2CCC[C@H]2C(=O)NCc2ccccc2)c1	·	·	·	1	·	·
O=c1c2c3c(sc2n(CCN2CCOCC2)c(=O)n1C1CCCCC1)CCCCC3	·	·	·	-1	·	·
O=S1(=O)N=C(N/N=C/c2cccs2)c2ccccc21	3	0	46	5.8*	-2	4.8*
